# APOBEC3A inh = human APOBEC3A DNA deaminase inhibition. P31941. recombinant A3A, FAM/TAMRA ssDNA deamination fluorescence. inhibition, % at 20 µM. actives 0.41% (n = 330,000). AID 493011;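 active means at least 40% inhibition at 20 µM here, with at most 30% in a related deaminase screen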;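 further: plate controls were A3A with DMSO for no effect and wells lacking A3A enzyme for full effect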
# Target sequence (P31941 whole entry, looked up): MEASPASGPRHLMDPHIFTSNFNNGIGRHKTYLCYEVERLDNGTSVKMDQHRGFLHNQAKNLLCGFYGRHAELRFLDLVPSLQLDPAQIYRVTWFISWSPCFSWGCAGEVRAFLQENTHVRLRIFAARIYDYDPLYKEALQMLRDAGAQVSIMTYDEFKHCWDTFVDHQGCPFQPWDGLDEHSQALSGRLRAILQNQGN
# AHR act = activates the human aryl hydrocarbon receptor | P35869 | AHR-responsive luciferase reporter cells, luminescence | activation, % at 5 µM | actives 2.5% (n = 320,000) | AID 2796; in the data active means activation above about 47%;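 further: 0% = vehicle wells and 100% = reference agonist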
# NTR1 agonist = NTR1 (human) agonism | NTR1-U2OS beta-arrestin-GFP spot imaging, agonist mode | activation, % at 20 µM | actives 0.17% (n = 330,000) | AID 493036;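 active means activation at or above 40% of the spot to cytoplasm intensity ratio, with at least 20 cells analyzed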;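 further: 0% = DMSO without peptide and 100% = 100 nM NTR1 peptide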
# A3G deaminase = inhibitors of human APOBEC3G DNA deaminase | Q9HC16 | recombinant A3G, ssDNA deamination FAM/TAMRA fluorescence | inhibition, % at 20 µM | actives 0.28% (n = 330,000) | AID 493012;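 active means inhibition of at least 40% at 20 µM, with no more than 30% in the related APOBEC3A deaminase screen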;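 further: plate controls were DMSO wells with A3G for no effect and wells lacking A3G enzyme for full effect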
# * = called active by the depositor; . = not tested or not shown. This is a sample that favours compounds with a hit; in the whole collection about 3.2% have one here.
SMILES,APOBEC3A inh,AHR act,NTR1 agonist,A3G deaminase
COc1ccccc1NC(=O)c1cc(Cl)ccc1NC(=O)c1ccco1,-3,63*,4,-3
CCc1nnc(N/N=C/c2ccccc2F)n1N,2,31,2,1
CCOc1ccccc1C(=O)NC(C(=O)Nc1cccnc1)C(C)C (stereo not drawn),2,5,-1,-2
O=C(Nc1cc(C2CC2)nn1-c1ccccc1)c1ccc(F)cc1,3,3,-2,15
O=C(NCC1CCCO1)c1cc2ccccc2o1 (stereo not drawn),-1,6,-1,-11
CCCCN1CCc2c1nc1ccc(Br)cc1c2N,-6,76*,2,-5
O=C(Nc1ccc(F)c(Cl)c1)c1cccnc1,-4,15,1,-4
CC(C)(CC(=O)O)CC(=O)Nc1cc(C(F)(F)F)cc(C(F)(F)F)c1,-2,-3,0,-8
Oc1ccc2ccccc2c1C=Nc1ccccc1-c1nc2ccccc2[nH]1,0,65*,8,-1
COCCCNc1nc(N)c([N+](=O)[O-])c(Nc2ccccc2OC)n1,-2,56*,0,-7
CN(C)S(=O)(=O)c1cccc(NC(=O)c2c[nH]c3ccccc23)c1,2,49*,1,-7
COc1cccc(CN2CCC(C(=O)N3CCN(c4ccccc4F)CC3)CC2)c1OC,0,-1,2,1
Cc1ccc2nc(SCC(=O)NC3CCCc4ccccc43)[nH]c2c1 (stereo not drawn),-1,59*,6,-10
O=C(Nc1ccccc1)c1nc[nH]c1C(=O)NCCNC(=O)c1[nH]cnc1C(=O)Nc1ccccc1,-3,76*,-1,-6
C=CCn1c(SCC(=O)NCC2CCCO2)nc2c([nH]c3ccccc32)c1=O (stereo not drawn),-1,55*,5,-7
Cc1c(C(=O)NC2CCOC2)oc2c(F)cccc12 (stereo not drawn),0,79*,0,1
CCCC(=O)Nc1ccc(Cl)c(NC(=S)NC(=O)c2ccco2)c1,3,53*,0,-6
COc1ccc(Cc2nc(-c3ccc(Br)o3)no2)cc1OC,-2,47*,-1,-1
CC(=O)Nc1cccc(-c2nc3ccccc3[nH]2)c1,2,47*,-1,-4
c1ccc(COc2ccc(-c3sc(Nc4ccccc4)n[n+]3-c3ccccc3)cc2)cc1,0,80*,5,-4
CN(CC(=O)Nc1ccc(F)cc1)C(=O)CSc1nnc(Cc2ccccc2)o1,5,-1,-3,5
CC(=O)c1c(C)[nH]c(-c2ccccc2)nc1=S,0,66*,-1,-4
Oc1ccc(-c2nc3ccc4ccccc4c3c3c2CCC3)cc1O,-3,4,26,-8
Cc1onc(-c2ccccc2Cl)c1C(=O)O/N=C(\N)c1ccc([N+](=O)[O-])o1,-3,10,2,-12
CC(=O)n1cc([C@@H]2C=C(C(=O)NCc3ccccc3)O[C@H](OCCCCO)C2)c2ccccc21,-5,73*,0,-2
SMILES,APOBEC3A inh,AHR act,NTR1 agonist,A3G deaminase
CCOc1ccc(NC(=O)NC(=O)N(C)S(=O)(=O)c2ccc(C)cc2)cc1,0,2,2,-4
CCCn1nc(C(=O)NNC(=O)CSC(C)C(=O)Nc2cc(C)on2)c2ccccc2c1=O (stereo not drawn),2,0,-1,-2
CN(C)S(=O)(=O)N1CCN(c2ccc([N+](=O)[O-])c(N3CCCCC3)c2)CC1,5,9,0,1
COc1ccc(C2=CSC(/N=C/c3ccc(F)cc3)=NN2)cc1,-2,70*,0,0
O=C(Nc1ccc(Cl)c(Cl)c1)Nc1cc(C(=O)NC2CC2)ccc1Cl,1,74*,7,4
O=C(COC(=O)c1ccc2c(c1)OCO2)Nc1ccccc1OC(F)F,-3,-1,2,-6
NC(=O)c1ccc(NC(=O)COC(=O)CC2Sc3ccccc3NC2=O)cc1 (stereo not drawn),4,13,1,0
CCN1CCN=C1Nc1ccccc1,-3,1,-1,-7
O=C(O)CN1C(=O)/C(=C\c2ccccc2OCc2ccc(F)cc2)SC1=S,1,3,2,3
COc1ccc(-c2c(-c3ccsc3)oc3ccc(N4CCOCC4)cc23)cc1,-3,47*,7,-9
COCCn1c(SCC(=O)NC(C)c2ccc(F)cc2)nc2ccccc21 (stereo not drawn),2,5,-1,-1
CSc1ncc(Cl)c(C(=O)Nc2cccc(C)c2)n1,-3,62*,1,-6
COc1ccccc1-n1c(SCC(=O)Nc2cc(C)on2)nc2c([nH]c3ccccc32)c1=O,-3,68*,0,-9
CCCCN(C(=O)c1ccc2c(c1)OCO2)c1ccccc1,2,7,2,-4
O=C(Nc1cccc(Cl)c1)c1csc(-c2ccccc2)n1,-4,93*,9,-7
COc1ccc(NC(=S)/N=C(\N)Nc2nc(C)c3ccccc3n2)cc1,-2,65*,1,-6
C[C@H](NC(=O)c1nc[nH]c1C(=O)NCc1ccc(CNC(=O)OC(C)(C)C)cc1)c1ccccc1,-4,1,19,-12
O=C1c2ccccc2C(=O)N1CCN1CCCCC1,-2,1,-1,-2
CCOc1ccccc1NC(=O)CN(c1ccc(C)cc1)S(=O)(=O)c1c(C)noc1C,-1,3,5,-3
Cc1c(Cl)cccc1NC(=S)Nc1ccccn1,-2,16,0,-2
COc1ccc(OC)c(Nc2nc(NCc3ccco3)c3ccccc3n2)c1,-1,60*,30,-10
CC(C)C(=O)Nc1ccc2nn(-c3ccccc3)nc2c1,-1,-4,0,-7
c1ccc(Sc2ccccc2CN2CCCC2)cc1,2,-2,-1,3
CCS(=O)(=O)Nc1cccc(-c2nc3cccnc3s2)c1,4,76*,0,6
C=C(C)C1CC=C(C)/C(=N\NC(=S)Nc2ccc(C)cc2)C1 (stereo not drawn),-3,48*,5,-8
SMILES,APOBEC3A inh,AHR act,NTR1 agonist,A3G deaminase
Cc1ccc2nc(SCC(=O)c3ccc4c(c3)OCO4)[nH]c2c1,-5,57*,0,-5
O=C(c1ccc2c(c1)OCO2)N1CCC2(CC1)Oc1ccc(Cl)cc1C(=O)C21CC(c2ccc(Cl)cc2)=NO1 (stereo not drawn),-5,.,7,-10
CCOc1ccccc1NC(=O)NCc1cccnc1,4,84*,0,4
COc1cc(NC(=S)Nc2ccccn2)cc(OC)c1,2,74*,1,-10
C/C(=N/Nc1ccnc2cc(Cl)ccc12)c1ccc(O)cc1,-5,56*,13,0
COc1cccc(C(=O)NN2CC(O)=C(c3nc(C)cs3)C2=N)c1,4,53*,0,1
C/C=C/C(=O)Nc1cccc(C2=NOC3(C2)C[C@H](C(N)=O)N(C(=O)c2ccccc2C(=O)c2ccccc2)C3)c1 (stereo partly drawn),-1,.,1,-5
